These results are taken from ChEMBL document CHEMBL1961873, “Compounds: GSK PKIS; Assays: Nanosyn kinase panel” (2012).

Assay [1] has as its target Tyrosine-protein kinase SYK (Homo sapiens) (UniProt P43405). The note with it: at 1 µM.
Assay [2] deals with T1, Tyrosine-protein kinase Tec (Homo sapiens) (UniProt P42680).
T1 sequence (whole entry): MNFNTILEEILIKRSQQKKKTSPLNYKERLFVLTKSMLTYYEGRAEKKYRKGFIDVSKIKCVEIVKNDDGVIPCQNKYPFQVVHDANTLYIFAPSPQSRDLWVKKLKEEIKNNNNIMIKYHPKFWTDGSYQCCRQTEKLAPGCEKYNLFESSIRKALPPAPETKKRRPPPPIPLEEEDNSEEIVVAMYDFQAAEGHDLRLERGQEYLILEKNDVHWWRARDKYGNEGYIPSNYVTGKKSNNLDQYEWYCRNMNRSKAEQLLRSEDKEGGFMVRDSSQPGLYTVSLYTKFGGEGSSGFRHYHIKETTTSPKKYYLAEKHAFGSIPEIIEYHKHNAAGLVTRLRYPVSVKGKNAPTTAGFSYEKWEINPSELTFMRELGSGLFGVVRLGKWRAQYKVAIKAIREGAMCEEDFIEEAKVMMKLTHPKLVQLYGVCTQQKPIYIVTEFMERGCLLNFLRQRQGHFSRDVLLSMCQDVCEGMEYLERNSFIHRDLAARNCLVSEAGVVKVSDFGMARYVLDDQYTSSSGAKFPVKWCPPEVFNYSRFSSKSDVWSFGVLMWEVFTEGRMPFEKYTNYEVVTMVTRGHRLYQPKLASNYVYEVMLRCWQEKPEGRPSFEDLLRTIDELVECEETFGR
Conditions: at 0.1 µM.

The target in assay [3] is T1, Tyrosine-protein kinase Tec (Homo sapiens). The note with it: at 1 µM.
Assay [4] addresses Angiopoietin-1 receptor (Homo sapiens) (UniProt Q02763). Conditions: at 0.1 µM.
Assay [5] has the same target. Conditions: at 1 µM.
Assay [6] addresses T2, Non-receptor tyrosine-protein kinase TNK1 (Homo sapiens) (UniProt Q13470).
T2 sequence (whole entry): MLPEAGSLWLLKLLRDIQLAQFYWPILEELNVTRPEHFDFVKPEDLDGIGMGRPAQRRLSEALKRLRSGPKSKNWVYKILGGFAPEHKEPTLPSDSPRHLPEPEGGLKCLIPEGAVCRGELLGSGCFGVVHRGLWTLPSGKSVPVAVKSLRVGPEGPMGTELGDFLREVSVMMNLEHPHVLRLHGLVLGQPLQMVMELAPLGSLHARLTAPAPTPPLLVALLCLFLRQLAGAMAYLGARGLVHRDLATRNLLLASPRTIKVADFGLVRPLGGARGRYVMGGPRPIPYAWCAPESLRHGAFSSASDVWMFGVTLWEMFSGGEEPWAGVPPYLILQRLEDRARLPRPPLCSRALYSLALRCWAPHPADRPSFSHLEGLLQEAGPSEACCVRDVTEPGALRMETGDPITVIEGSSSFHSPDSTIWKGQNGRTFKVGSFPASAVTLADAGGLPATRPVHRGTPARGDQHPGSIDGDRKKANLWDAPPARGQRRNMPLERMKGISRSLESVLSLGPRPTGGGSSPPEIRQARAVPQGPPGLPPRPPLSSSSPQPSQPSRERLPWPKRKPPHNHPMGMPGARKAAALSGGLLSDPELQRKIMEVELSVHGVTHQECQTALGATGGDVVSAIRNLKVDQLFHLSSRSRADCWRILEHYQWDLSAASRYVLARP
Conditions: at 0.1 µM.

Assay [7] addresses T2, Non-receptor tyrosine-protein kinase TNK1 (Homo sapiens). Conditions: at 1 µM.
For assay [8], the target named is Activated CDC42 kinase 1 (Homo sapiens) (UniProt Q07912). Conditions: at 0.1 µM.
For assay [9] the target is unchanged. The note with it: at 1 µM.
The target of assay [10] is High affinity nerve growth factor receptor (Homo sapiens) (UniProt P04629). The note with it: at 0.1 µM.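 Further: each value is a mean of replicate percent inhibition readings against TRKA kinase.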
Chain of High affinity nerve growth factor receptor (Homo sapiens) (P04629 33-796 limits assumed): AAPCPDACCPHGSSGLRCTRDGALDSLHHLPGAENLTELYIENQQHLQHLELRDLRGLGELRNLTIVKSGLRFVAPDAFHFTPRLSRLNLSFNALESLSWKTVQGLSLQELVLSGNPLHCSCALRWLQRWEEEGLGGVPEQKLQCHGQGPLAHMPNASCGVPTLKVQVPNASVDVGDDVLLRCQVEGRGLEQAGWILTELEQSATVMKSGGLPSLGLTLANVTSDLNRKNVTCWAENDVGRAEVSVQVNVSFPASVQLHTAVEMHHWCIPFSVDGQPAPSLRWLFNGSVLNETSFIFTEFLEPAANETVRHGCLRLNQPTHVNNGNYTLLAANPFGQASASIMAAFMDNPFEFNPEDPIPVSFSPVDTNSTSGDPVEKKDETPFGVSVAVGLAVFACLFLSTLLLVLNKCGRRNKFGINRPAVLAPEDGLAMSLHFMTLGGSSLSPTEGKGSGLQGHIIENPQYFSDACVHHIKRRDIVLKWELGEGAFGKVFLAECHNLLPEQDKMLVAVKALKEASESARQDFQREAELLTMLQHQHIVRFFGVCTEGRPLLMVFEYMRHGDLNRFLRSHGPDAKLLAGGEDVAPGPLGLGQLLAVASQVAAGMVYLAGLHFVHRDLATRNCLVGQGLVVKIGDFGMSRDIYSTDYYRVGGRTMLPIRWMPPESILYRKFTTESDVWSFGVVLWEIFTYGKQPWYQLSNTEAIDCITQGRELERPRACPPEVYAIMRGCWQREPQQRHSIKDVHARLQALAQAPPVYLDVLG

Chain of Angiopoietin-1 receptor (Homo sapiens) (Q02763 whole entry): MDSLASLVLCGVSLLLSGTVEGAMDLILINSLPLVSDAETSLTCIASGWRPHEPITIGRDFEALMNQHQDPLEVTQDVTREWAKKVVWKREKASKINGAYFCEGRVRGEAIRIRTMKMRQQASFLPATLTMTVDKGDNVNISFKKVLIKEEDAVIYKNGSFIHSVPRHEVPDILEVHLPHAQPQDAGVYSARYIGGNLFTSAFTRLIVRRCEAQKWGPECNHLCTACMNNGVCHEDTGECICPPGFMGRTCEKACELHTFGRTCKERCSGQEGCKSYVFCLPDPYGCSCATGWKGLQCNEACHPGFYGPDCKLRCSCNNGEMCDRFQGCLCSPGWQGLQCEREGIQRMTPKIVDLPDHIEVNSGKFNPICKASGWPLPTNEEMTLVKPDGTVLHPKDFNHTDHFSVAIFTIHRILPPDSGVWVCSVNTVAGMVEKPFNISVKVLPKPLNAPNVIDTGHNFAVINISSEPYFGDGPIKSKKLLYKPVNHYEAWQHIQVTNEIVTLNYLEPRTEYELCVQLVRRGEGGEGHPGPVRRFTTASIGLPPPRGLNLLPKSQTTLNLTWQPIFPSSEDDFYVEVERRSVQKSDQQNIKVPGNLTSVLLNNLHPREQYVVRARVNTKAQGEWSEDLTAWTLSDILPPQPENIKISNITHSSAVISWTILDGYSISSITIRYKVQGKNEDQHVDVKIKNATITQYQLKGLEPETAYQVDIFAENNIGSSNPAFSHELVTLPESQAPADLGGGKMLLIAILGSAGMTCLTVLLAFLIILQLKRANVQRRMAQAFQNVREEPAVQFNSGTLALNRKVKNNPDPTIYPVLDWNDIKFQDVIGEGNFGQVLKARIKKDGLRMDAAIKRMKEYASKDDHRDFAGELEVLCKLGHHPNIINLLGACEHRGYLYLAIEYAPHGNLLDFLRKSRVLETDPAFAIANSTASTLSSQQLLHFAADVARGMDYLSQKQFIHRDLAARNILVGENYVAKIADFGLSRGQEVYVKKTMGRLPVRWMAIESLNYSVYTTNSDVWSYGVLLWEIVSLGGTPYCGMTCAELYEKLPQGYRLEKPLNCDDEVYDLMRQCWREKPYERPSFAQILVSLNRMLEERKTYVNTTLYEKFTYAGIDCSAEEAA
Chain of Activated CDC42 kinase 1 (Homo sapiens) (Q07912 whole entry, looked up): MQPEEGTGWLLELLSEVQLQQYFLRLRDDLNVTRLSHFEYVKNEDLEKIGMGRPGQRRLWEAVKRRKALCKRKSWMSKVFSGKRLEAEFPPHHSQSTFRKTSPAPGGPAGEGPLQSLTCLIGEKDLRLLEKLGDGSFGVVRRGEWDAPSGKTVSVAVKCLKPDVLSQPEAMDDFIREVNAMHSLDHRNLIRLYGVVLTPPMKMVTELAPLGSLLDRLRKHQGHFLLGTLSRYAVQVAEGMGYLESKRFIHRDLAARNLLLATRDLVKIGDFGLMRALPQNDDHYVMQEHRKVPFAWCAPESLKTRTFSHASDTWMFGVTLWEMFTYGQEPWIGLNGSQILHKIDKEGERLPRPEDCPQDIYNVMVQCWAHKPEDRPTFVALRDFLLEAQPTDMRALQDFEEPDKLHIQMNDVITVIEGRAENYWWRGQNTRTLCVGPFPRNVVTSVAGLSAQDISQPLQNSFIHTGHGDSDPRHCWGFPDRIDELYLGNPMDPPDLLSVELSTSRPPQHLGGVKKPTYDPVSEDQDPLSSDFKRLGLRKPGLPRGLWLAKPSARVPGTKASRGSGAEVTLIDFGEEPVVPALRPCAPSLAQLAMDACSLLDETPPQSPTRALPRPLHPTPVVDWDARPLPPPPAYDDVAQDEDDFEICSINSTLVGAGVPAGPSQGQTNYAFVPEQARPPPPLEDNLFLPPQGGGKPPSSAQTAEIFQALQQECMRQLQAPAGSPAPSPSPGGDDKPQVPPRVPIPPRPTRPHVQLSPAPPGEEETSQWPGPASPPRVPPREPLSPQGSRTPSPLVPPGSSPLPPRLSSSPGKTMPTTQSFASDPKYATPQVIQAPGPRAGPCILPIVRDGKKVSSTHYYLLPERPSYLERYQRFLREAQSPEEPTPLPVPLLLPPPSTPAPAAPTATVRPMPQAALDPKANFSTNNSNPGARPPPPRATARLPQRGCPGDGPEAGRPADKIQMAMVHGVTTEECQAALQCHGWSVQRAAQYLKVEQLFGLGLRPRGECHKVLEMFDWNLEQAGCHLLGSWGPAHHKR

In the case of `C[C@@H](Oc1cc(-n2cnc3ccc(OCC4CCN(C)CC4)cc32)sc1C(N)=O)c1ccccc1C(F)(F)F`, the inhibition (usually the drop in the measured response relative to a control, in per cent) in assay [1] was 0.25%; in [2], -1.52%; in assay [3], -0.1%; in assay [4], 5.78%; in assay [5], 32.4%; in assay [6], 3.21%. For the same molecule, the inhibition in assay [7] is 30.3%; in assay [8], 5.42%; in assay [9], 46.1%; in assay [10], -0.37%.
On to `N#Cc1cccc(Nc2nccc(-c3cnn4ncccc34)n2)c1`, for which the inhibition in [1] was 53.2%; in assay [2], 8.87%; in assay [3], 39.3%; in assay [4], 3.66%; in [5], 18.6%; in [6], 11.9%. In addition, the inhibition in assay [7] was found to be 52.3%; in assay [8], 2.35%; in assay [9], 11.7%; in [10], 15.4%.
Regarding `O=C(Nc1ccc(Oc2ccc3[nH]c(NC(=O)c4ccco4)nc3c2)cc1)Nc1cc(C(F)(F)F)ccc1F`, the inhibition in [1] is -2.67%; in assay [2] it was -1.71%; in [3] it was 0.35%; in [4] it was 49.4%; in assay [5], 82.4%; in assay [6] it was 9.16%. For the same molecule, the inhibition in [7] is 58.6%; in assay [8], 0.17%; in assay [9], 0.5%; in assay [10], 30.2%.
In the case of `CCS(=O)(=O)c1ccc(OC)c(Nc2ncc(-c3cccc(OC)c3)o2)c1`, the inhibition in assay [1] was -2.39%; in assay [2], 8.3%; in assay [3], 35.5%; in [4], 3.35%; in assay [5], 16.1%; in assay [6], 49%. The inhibition in assay [7] is 90.6%; in [8] it was 2.52%; in [9] it was 15.3%; in assay [10], 7.51%.
Turning to `c1ccc(Cc2nc3ccc(Nc4ncnc5ccccc45)cc3[nH]2)cc1`, the inhibition in assay [1] is -0.79%; in assay [2] it was 4.4%; in [3], 8.08%; in assay [4], 2.5%; in [5], 5.58%; in assay [6], 1.92%. The inhibition in assay [7] is 11.4%; in assay [8] it was 1.45%; in assay [9], 3.26%; in [10], 2.77%.
Regarding `Nc1nccc(-c2c(-c3ccc(F)cc3)nn3cc(C(F)(F)F)ccc23)n1`, the inhibition in assay [1] is -1.5%; in assay [2] it was 0.64%; in [3], 4.1%; in assay [4], 1.2%; in assay [5] it was 3.87%; in assay [6], 2.37%. Moreover, the inhibition in [7] was -0.22%; in [8], -0.73%; in assay [9], 0.6%; in assay [10], -2.97%.
Consider `Nc1nccc(-c2c(-c3ccc(F)cc3)ncn2CCCN2CCOCC2)n1`, for which the inhibition is -0.03% in assay [1]; 3.86% in assay [2]; 3.98% in [3]; 8.3% in assay [4]; 8.42% in [5]; 1.92% in assay [6]. The inhibition in assay [7] was 5.56%; in assay [8], 0.21%; in [9] it was 1.33%; in [10] it was -0.29%.
Consider `CCOc1nccc2c1nc(-c1nonc1N)n2CC`, for which the inhibition in [1] turned out to be 1.57%; in assay [2] it was 3.96%; in [3], 5.87%; in assay [4] it was 2.25%; in assay [5], 8.59%; in [6], 2.63%. In addition, the inhibition in assay [7] was 20.1%; in [8] it was 3.04%; in assay [9], 7.54%; in assay [10], -1.22%.
Turning to `Cc1ccc2c(-c3ccnc(Nc4ccc5c(c4)OCCO5)n3)c(-c3ccc(C(F)(F)F)cc3)nn2n1`, the inhibition in assay [1] was -4.13%; in [2], -0.12%; in assay [3], 3.34%; in [4], -0.68%; in [5], 6.26%; in [6], -0.74%. Further, the inhibition is 2.22% in assay [7], -0.07% in assay [8], 0.6% in assay [9] and -1.98% in [10].
Turning to `CCn1c(-c2nonc2N)nc2ccc(F)cc21`, the inhibition was -1.93% in assay [1]; 6.29% in assay [2]; 3.97% in assay [3]; 2.7% in [4]; 1.79% in assay [5]; 7.71% in assay [6]. Besides, the inhibition was 9.97% in assay [7], 1.53% in assay [8], 3.08% in assay [9] and 2.92% in [10].
Regarding `Cc1cc(Cl)cc2c1NC(=O)C2=NNc1ccc(S(N)(=O)=O)cc1`, the inhibition in [1] was 0.95%; in [2], 2.23%; in assay [3], 1.43%; in assay [4], 2.08%; in assay [5], 2.32%; in [6], -0.6%. The inhibition in [7] was 7.55%; in assay [8], 0.54%; in [9] it was 1.92%; in [10], -1.82%.
Consider `CCn1c(-c2nonc2N)nc2c(C#CC(C)(C)O)nc(OCCNC)cc21`, for which the inhibition in assay [1] was 0.91%; in assay [2], 5.49%; in assay [3], 3.22%; in assay [4], 2.67%; in assay [5] it was 6.8%; in assay [6], 0.64%. In addition, the inhibition in assay [7] worked out at 3.22%; in [8], 0.83%; in assay [9], 1.43%; in assay [10], 3.54%.
For `CS(=O)(=O)Nc1cccc(-c2ccc3c(NC(=O)C4CC4)n[nH]c3c2)c1`, the inhibition in assay [1] stood at 0.89%; in [2], 2.55%; in assay [3], 3.97%; in [4] it was 1.52%; in [5] it was 7.04%; in assay [6] it was 2.45%. In addition, the inhibition in assay [7] was -6.75%; in assay [8], -0.85%; in assay [9], -2.06%; in assay [10], -1.92%.
Consider `CC(C)c1ccc(Nc2nccc(-c3cnn4ncccc34)n2)cc1`, for which the inhibition amounted to 9.02% in [1]; 2.28% in assay [2]; 7.14% in [3]; 2.92% in assay [4]; 4.32% in assay [5]; 5.68% in [6]. Further, the inhibition in [7] is 49.3%; in assay [8], 0.39%; in assay [9] it was 2.14%; in assay [10], 3.65%.
On to `COc1cccc(-n2ncc3c(N/N=C/c4ccc(C)cc4)ncnc32)c1`, for which the inhibition turned out to be 0.76% in assay [1]; 6.46% in assay [2]; 5.78% in assay [3]; 4.38% in assay [4]; 5.1% in [5]; 4.86% in assay [6]. The inhibition was 9.73% in assay [7], 0.47% in assay [8], 5.39% in [9] and 9.62% in assay [10].
Turning to `Nc1nccc(C#Cc2cncnc2Nc2ccc(OCc3cccc(F)c3)c(Cl)c2)n1`, the inhibition is -0.63% in [1]; 5.34% in [2]; 13.6% in [3]; 4.38% in assay [4]; 3.5% in assay [5]; 5.1% in [6]. Further, the inhibition turned out to be 8.89% in assay [7], 1.73% in assay [8], 3.21% in [9] and 4.45% in assay [10].
Turning to `Cc1cc(O)cc(C)c1/C=C/c1cncc(C(=O)N(C)C)c1`, the inhibition came out at 2.96% in assay [1]; 3.84% in assay [2]; 5.03% in assay [3]; 5.65% in assay [4]; 10.7% in [5]; 1.79% in assay [7]. Moreover, the inhibition in assay [8] was determined as 1.45%; in [9], 2.24%; in [10], 2.88%.
